Seven compounds from ChEMBL document CHEMBL1961873, “Compounds: GSK PKIS; Assays: Nanosyn kinase panel” (2012) can be followed below.

For test [1], the target named is MAP/microtubule affinity-regulating kinase 3 (Homo sapiens) (UniProt P27448). The note with it: at 1 µM.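 Further: reported values are averaged percent inhibition of MARK3.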
In test [2] the target is T1, MAP/microtubule affinity-regulating kinase 4 (Homo sapiens) (UniProt Q96L34).
T1 sequence (whole entry): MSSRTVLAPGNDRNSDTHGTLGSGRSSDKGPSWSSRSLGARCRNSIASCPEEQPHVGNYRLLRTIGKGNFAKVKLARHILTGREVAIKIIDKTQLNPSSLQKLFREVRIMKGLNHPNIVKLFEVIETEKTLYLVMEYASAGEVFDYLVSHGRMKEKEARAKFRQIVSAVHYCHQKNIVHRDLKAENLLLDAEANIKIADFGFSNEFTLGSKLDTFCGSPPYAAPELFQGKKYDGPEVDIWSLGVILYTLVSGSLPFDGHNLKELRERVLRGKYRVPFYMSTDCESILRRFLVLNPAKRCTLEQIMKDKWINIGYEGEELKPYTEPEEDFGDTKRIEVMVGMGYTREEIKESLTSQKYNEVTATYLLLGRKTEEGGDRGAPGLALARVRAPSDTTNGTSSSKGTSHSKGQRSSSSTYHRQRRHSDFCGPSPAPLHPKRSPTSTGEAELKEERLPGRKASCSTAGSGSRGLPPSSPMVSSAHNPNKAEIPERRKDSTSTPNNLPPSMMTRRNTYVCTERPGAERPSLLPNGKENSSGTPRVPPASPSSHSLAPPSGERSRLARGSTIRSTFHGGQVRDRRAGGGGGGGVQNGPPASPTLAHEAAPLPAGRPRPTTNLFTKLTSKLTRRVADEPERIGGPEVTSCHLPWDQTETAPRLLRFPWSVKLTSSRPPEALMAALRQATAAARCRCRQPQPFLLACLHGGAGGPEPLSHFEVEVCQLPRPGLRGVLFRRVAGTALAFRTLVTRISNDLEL
The note with it: at 0.1 µM.

In test [3] the target is T1, MAP/microtubule affinity-regulating kinase 4 (Homo sapiens). Particulars: at 1 µM.
Test [4] addresses Maternal embryonic leucine zipper kinase (Homo sapiens) (UniProt Q14680). The note with it: at 0.1 µM.
Test [5] has the same target. The note with it: at 1 µM.
For test [6], the target named is MAP kinase-interacting serine/threonine-protein kinase 1 (Homo sapiens) (UniProt Q9BUB5). The note with it: at 0.1 µM.
Test [7] shares this target. The note with it: at 1 µM.
The target of test [8] is MAP kinase-interacting serine/threonine-protein kinase 2 (Homo sapiens) (UniProt Q9HBH9). Particulars: at 0.1 µM.
The target is the same in test [9]. Particulars: at 1 µM.
In test [10] the target is Serine/threonine-protein kinase MARK2 (Homo sapiens) (UniProt Q7KZI7). The note with it: at 0.1 µM.
The target is the same in test [11]. Particulars: at 1 µM.
The target in test [12] is PAS domain-containing serine/threonine-protein kinase (Homo sapiens) (UniProt Q96RG2). Particulars: at 0.1 µM.
The target is the same in test [13]. The note with it: at 1 µM.
Test [14] deals with Phosphorylase b kinase gamma catalytic chain, skeletal muscle/heart isoform (Homo sapiens) (UniProt Q16816). The note with it: at 0.1 µM.
Test [15] shares this target. Particulars: at 1 µM.
The target in test [16] is T2, Phosphorylase b kinase gamma catalytic chain, liver/testis isoform (Homo sapiens) (UniProt P15735).
T2 sequence (whole entry): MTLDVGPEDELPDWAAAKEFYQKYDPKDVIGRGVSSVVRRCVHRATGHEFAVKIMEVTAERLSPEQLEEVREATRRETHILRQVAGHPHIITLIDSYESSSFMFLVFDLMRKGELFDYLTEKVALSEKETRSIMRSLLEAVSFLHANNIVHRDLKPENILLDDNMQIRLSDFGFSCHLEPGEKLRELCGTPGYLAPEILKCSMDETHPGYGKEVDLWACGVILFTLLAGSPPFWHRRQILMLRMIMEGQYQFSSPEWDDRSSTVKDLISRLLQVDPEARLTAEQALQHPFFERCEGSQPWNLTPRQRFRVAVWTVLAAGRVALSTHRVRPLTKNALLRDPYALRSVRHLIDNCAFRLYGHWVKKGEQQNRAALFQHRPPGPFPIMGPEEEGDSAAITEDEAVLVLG
The note with it: at 0.1 µM.

Test [17] concerns the target T2, Phosphorylase b kinase gamma catalytic chain, liver/testis isoform (Homo sapiens). The note with it: at 1 µM.
Test [18] deals with Serine/threonine-protein kinase pim-1 (Homo sapiens) (UniProt P11309). Particulars: at 0.1 µM.
Test [19] has the same target. Particulars: at 1 µM.
Test [20] addresses Serine/threonine-protein kinase pim-2 (Homo sapiens) (UniProt Q9P1W9). The note with it: at 0.1 µM.

What is called inhibition is the drop in the measured response relative to a control, in per cent.

Where “and” joins values, the source holds several entries; their conditions need not be identical. Equal values may be shown once.

Serine/threonine-protein kinase MARK2 (Homo sapiens), sequence (Q7KZI7 whole entry): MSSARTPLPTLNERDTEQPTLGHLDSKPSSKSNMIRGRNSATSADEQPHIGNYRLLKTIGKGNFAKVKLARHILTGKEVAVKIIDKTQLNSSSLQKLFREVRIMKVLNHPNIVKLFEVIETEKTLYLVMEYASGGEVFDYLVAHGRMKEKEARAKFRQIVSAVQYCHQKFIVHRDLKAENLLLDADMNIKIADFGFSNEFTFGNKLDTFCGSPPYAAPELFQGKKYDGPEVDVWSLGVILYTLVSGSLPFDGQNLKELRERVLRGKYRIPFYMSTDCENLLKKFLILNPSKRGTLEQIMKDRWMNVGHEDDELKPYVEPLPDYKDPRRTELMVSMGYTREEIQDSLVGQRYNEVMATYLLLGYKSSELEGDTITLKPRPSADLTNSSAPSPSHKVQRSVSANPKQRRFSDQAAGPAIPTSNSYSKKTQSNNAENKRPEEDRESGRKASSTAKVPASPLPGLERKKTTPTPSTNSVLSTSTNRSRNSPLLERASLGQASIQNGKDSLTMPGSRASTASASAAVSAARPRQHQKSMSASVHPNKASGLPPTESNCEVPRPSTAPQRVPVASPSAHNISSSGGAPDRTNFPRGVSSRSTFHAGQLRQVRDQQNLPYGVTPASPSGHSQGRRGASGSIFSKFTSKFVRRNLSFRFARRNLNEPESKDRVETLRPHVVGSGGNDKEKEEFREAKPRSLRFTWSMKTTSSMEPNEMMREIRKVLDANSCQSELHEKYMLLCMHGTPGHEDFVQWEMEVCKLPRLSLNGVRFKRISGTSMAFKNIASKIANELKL
PAS domain-containing serine/threonine-protein kinase (Homo sapiens), sequence (Q96RG2 whole entry, the tested form may be a part): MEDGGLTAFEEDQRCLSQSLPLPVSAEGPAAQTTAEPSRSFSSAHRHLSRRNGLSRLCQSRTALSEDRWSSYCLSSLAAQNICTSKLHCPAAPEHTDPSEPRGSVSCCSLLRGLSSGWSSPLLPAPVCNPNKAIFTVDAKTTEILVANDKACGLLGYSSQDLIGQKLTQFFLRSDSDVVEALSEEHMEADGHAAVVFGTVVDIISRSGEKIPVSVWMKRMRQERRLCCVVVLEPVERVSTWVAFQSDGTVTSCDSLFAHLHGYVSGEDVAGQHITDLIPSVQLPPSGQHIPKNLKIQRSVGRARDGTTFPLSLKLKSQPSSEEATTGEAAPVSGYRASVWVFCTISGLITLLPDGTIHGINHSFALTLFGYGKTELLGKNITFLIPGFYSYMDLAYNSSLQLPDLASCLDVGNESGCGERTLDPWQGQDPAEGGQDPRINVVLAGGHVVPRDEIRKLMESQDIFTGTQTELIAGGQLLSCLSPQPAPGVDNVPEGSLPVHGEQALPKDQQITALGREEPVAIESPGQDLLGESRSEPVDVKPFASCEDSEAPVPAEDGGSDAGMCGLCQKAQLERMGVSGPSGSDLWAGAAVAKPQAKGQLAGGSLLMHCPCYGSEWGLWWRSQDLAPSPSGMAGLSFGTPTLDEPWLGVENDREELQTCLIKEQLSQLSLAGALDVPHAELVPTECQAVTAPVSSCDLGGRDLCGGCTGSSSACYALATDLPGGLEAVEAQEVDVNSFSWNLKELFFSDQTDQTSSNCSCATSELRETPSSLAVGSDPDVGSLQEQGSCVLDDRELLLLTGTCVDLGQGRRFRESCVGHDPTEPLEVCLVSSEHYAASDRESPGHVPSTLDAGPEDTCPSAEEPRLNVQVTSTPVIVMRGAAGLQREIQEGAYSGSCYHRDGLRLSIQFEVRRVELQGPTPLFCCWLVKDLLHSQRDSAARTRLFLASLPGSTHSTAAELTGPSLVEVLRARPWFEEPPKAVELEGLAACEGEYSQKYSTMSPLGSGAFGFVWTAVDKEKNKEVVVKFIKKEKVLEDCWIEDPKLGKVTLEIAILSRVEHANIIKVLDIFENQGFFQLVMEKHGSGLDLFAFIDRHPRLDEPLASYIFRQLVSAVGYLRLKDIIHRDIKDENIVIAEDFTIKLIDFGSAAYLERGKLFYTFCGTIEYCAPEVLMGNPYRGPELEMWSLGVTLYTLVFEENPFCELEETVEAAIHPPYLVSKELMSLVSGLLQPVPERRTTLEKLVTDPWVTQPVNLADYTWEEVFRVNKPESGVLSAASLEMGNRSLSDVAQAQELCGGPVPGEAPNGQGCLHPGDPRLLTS
Maternal embryonic leucine zipper kinase (Homo sapiens), sequence (Q14680 whole entry, looked up): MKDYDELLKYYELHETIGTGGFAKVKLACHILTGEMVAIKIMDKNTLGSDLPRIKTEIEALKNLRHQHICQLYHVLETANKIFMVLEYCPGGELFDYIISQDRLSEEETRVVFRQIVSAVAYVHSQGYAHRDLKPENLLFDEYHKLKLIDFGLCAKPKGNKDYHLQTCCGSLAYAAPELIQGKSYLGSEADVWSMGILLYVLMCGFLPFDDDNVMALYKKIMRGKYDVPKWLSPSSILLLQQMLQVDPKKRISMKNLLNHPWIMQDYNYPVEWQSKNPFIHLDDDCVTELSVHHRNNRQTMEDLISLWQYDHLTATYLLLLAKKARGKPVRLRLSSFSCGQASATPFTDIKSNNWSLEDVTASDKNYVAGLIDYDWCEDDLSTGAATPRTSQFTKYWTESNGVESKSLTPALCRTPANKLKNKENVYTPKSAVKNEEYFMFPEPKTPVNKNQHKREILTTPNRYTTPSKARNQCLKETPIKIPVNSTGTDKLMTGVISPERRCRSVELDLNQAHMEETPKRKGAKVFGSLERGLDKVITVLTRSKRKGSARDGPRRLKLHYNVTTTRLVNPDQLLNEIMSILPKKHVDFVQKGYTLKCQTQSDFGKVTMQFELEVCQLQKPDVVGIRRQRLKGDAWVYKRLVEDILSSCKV
MAP kinase-interacting serine/threonine-protein kinase 1 (Homo sapiens), sequence (Q9BUB5 whole entry, looked up): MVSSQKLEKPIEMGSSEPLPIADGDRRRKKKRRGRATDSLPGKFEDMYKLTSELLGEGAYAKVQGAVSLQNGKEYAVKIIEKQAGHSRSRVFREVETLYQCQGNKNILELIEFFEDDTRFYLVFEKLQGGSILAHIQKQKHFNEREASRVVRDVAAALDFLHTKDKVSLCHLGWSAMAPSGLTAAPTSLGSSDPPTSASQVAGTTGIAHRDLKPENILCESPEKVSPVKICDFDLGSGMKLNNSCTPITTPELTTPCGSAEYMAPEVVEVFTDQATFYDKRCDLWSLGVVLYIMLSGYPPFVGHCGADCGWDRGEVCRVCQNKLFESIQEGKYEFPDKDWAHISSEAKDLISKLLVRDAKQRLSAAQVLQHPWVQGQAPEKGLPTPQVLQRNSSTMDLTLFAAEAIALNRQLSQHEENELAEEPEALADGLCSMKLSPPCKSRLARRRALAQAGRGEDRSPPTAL
MAP/microtubule affinity-regulating kinase 3 (Homo sapiens), sequence (P27448 whole entry, looked up): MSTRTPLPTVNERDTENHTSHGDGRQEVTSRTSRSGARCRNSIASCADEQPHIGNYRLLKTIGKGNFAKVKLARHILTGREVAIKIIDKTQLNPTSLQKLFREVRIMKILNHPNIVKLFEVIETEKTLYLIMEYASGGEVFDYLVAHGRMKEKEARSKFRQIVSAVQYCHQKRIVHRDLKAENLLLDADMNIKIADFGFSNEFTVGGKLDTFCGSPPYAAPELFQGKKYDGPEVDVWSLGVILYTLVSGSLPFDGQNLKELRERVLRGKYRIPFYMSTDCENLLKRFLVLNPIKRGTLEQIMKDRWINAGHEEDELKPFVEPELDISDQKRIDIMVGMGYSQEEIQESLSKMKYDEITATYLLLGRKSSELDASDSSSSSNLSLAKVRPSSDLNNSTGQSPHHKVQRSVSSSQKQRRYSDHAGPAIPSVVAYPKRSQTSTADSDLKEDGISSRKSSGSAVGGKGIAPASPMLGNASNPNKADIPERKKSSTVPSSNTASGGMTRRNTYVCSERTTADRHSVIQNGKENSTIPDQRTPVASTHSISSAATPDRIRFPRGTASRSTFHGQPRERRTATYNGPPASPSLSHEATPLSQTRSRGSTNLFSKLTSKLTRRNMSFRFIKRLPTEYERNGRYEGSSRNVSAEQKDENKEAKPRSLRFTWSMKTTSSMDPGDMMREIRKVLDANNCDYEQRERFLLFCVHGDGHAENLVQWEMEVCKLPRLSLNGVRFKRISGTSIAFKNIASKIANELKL
Serine/threonine-protein kinase pim-1 (Homo sapiens), sequence (P11309 whole entry, looked up): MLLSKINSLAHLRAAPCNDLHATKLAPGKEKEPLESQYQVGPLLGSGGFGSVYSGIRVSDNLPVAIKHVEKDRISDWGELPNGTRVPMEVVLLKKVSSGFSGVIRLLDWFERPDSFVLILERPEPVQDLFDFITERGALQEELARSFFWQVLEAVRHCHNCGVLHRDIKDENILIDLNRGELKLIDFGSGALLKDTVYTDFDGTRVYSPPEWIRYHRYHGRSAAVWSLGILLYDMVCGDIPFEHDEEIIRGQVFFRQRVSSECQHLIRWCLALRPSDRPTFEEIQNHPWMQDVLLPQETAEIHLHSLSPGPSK
MAP kinase-interacting serine/threonine-protein kinase 2 (Homo sapiens), sequence (Q9HBH9 whole entry, looked up): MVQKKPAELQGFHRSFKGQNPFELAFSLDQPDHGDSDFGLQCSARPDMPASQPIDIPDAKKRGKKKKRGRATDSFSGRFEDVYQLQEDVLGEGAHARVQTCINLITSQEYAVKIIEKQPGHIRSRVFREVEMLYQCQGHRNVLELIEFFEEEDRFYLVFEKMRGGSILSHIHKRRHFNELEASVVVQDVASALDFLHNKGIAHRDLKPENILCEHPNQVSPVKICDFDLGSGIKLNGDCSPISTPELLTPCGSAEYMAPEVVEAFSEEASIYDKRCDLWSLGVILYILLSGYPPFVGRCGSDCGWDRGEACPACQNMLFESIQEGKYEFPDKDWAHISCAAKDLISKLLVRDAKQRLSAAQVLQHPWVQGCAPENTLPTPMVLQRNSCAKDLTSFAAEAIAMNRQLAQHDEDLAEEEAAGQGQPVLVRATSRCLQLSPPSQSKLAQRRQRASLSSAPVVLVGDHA

In the case of `c1cnn2ncc(-c3ccnc(NCCCN4CCOCC4)n3)c2c1`, the inhibition in [1] was -0.34%; in [2], 1.05%; in test [3] it was 2.05%; in test [4], 4.35%; in [5] it was 11.9%; in [6], 4.1%. For the same compound, the inhibition in [7] was 10.9%; in [8], 1.64%; in [9] it was 7.83%; in [10], -1.43%; in [11], -1.01%; in [12] it was -1.6%. In addition, the inhibition was -2.98% in test [13]; 4.51% in [14]; 4.16% in test [15]; 4.4% in [16]; 2.46% in test [17]; -0.24% in test [18]. The inhibition in [19] was 1.23%; in [20] it was -0.27%.

`NS(=O)(=O)c1ccc(N/N=C2\C(=O)Nc3cccc(CCc4ccncc4)c32)cc1`: the inhibition came to 3.11% in [1]; 2.47% in test [2]; 4.28% in [3]; 4.76% in test [4]; 34.7% in test [5]; 1.05% in [6]. In addition, the inhibition was 0.27% in [7]; 0.14% in test [8]; 1.83% in test [9]; 0.98% in test [10]; 4.73% in test [11]; 1.68% in test [12]. Moreover, the inhibition in [13] is 1%; in test [14], 4.94%; in test [15], 11.7%; in test [16] it was 0.33%; in [17] it was -0.92%; in test [18], 0.54%. Moreover, the inhibition is 1.13% in [19] and 0.11% in test [20].

Turning to `CNC(=O)c1sc(-n2cnc3cc(OC)c(OC)cc32)cc1OCc1ccccc1C(F)(F)F`, the inhibition is 3.64% in [1]; 2.02% in test [2]; 3.13% in [3]; 2.63% in test [4]; 2% in test [5]; 3.25% in test [6]. The inhibition in [7] was 4.03%; in [8] it was 0.55%; in test [9], 2.13%; in [10], -0.7%; in [11] it was 1.67%; in test [12] it was 0.35%. For the same compound, the inhibition in [13] was 0.79%; in test [14], 4.21%; in test [15], 3.69%; in test [16], 5.8%; in test [17], 5.01%; in [18], -0.73%. Also, the inhibition is -0.07% in [19] and 0.37% in test [20].

Consider `Cc1c2ccc(N(C)c3ccnc(Nc4cccc(S(N)(=O)=O)c4)n3)cc2nn1C`, for which the inhibition in [1] turned out to be 5.76%; in [2], 2.63%; in test [3], 5.35%; in test [4] it was 3.62%; in test [5], 3.67%; in test [6] it was 1.23%. Also, the inhibition in [7] is 4.05%; in [8], -0.12%; in test [9], 3.7%; in [10], 1.14%; in test [11], 4.84%; in [12] it was 0.26%. In addition, the inhibition is -1.92% in test [13]; 4.4% in test [14]; 7.27% in test [15]; 4.88% in test [16]; 3.28% in [17]; 0.43% in test [18]. Moreover, the inhibition in [19] is 1.01%; in [20], -3.44%.

On to `c1ccc(-c2n[nH]cc2-c2ccnc(-c3ccc(OCCn4ccnc4)cc3)c2)nc1`, for which the inhibition turned out to be 6.87% in test [1]; 1.49% in test [2]; 3.83% in test [3]; 2.12% in test [4]; 27.2% in [5]; 0.75% in [6]. Besides, the inhibition was 5.94% in [7]; 0.5% in test [8]; 7.2% in test [9]; -0.46% in [10]; -0.66% in test [11]; -0.73% in [12]. In addition, the inhibition in test [13] was -0.48%; in test [14], 2.85%; in [15], 6.86%; in [16] it was -0.35%; in test [17], 3.4%; in [18] it was 0.32%. Besides, the inhibition stood at 0.45% in [19] and 0.56% in test [20].

As to `Fc1cccc(COc2ccc(Nc3ncncc3C#Cc3ccccc3)cc2Cl)c1`, the inhibition was determined as 4.26% in test [1]; 0.48% in test [2]; 1.07% in [3]; 3.34% in [4]; 4.69% in [5]; 3.32% in [6]. In addition, the inhibition in test [7] amounted to 11.8%; in test [8], 2.53%; in test [9], 6.84%; in test [10], 0.96%; in [11], 1.05%; in [12], 0.76%. Besides, the inhibition in [13] was determined as 1.64%; in [14], 3.8%; in [15] it was 5.87%; in [16], 5.59%; in [17] it was 8.15%; in test [18], 0.46%. For the same compound, the inhibition was determined as 1.07% in [19] and 0.52% in test [20].

Consider `Nc1nonc1-c1nc2cnccc2n1C1CC1`, for which the inhibition in [1] was 22.6% and 19%; in [2], 3.74% and 2.4%; in test [3] it was 11% and 8.22%; in test [4], 10.2% and 12.6%; in test [5] it was 66.9% and 71.4%; in [6], 3.95% and 1.61%. Further, the inhibition in test [7] is 9.32% and 10.2%; in [8], 4.37% and 1.55%; in test [9], 18.2% and 15.1%; in test [10] it was 3.55% and -0.71%; in test [11], 17.9% and 14.9%; in [12] it was 0.62% and -0.65%. Further, the inhibition in test [13] was 1.08% and 0.92%; in [14] it was 5% and 3.93%; in test [15], 7.51% and 3.48%; in test [16], 4.1% and 2.66%; in test [17] it was 1.15% and 2.16%; in test [18] it was 12.4% and 13.8%. The inhibition is 56.3% and 59.1% in test [19]; 1.57% and -2.36% in [20].
